Records with an inconclusive call do not appear. Active and inactive are the calls of the source. Calls come from the whole dose curve; as a rule, active = well fitted inhibition curve with a large enough effect; inconclusive = small, poorly fitted or top-dose-only effect; inactive = no such curve, though single readings can be large or run the other way.
These compounds were tested against Rap guanine nucleotide exchange factor 3 (Homo sapiens) (UniProt O95398) (assay: Counterscreen qHTS for antagonist of cAMP-regulated guanine nucleotide exchange factor 3 (EPAC1) (AID 1645888; note: % of control where 0% means no effect)). Details: Rap1B-BODIPY-GDP nucleotide exchange, fluorescence; series mostly up to 154 µM; activity change, negative = inhibition: at the top concentration.
Rap guanine nucleotide exchange factor 3 (Homo sapiens), sequence (O95398 whole entry, looked up): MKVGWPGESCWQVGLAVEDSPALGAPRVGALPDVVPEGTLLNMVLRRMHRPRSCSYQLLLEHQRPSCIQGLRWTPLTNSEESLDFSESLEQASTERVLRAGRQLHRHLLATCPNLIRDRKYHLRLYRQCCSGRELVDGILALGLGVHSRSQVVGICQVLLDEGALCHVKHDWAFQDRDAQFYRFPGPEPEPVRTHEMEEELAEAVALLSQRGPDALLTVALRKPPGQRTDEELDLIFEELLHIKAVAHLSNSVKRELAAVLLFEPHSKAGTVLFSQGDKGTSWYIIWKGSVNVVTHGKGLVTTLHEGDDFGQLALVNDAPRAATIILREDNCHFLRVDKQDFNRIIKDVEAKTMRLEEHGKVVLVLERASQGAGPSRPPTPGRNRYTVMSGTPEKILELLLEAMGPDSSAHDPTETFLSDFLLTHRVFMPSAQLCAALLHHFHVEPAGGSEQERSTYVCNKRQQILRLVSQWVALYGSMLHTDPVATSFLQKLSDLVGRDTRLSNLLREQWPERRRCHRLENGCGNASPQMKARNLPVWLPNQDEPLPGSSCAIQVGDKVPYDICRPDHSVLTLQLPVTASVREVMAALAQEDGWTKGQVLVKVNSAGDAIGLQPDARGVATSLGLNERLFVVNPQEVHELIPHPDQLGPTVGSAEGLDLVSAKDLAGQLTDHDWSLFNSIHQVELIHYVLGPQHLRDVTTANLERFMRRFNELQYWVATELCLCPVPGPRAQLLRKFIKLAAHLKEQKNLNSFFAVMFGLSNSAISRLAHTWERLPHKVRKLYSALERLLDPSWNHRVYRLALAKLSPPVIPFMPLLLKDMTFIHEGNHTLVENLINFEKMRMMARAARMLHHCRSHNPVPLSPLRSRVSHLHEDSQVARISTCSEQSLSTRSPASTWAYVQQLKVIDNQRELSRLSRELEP
From the text: Assay Provider (PI): Xiaodong Cheng Ph.D. The University of Texas Medical Branch, […], TX MLPCN Grant: NS066510 In multi-cellular eukaryotic organisms, the effects of cAMP are transduced by two ubiquitously-expressed intracellular cAMP receptors, the classic protein kinase A/cAMP-dependent protein kinase (PKA/cAPK) and the more recently discovered exchange protein directly activated by cAMP/cAMP-regulated guanine nucleotide exchange factor (EPAC/cAMP-GEF). Both PKA and EPAC are ubiquitously expressed in all tissues, and an increase in intracellular cAMP levels will lead to the activation of both PKA and EPAC. Therefore, careful dissections of the individual role and relative contribution of EPAC and PKA within the overall cAMP signaling in various model systems are critical for further elucidating the mechanism of cAMP signaling. To date no EPAC-specific antagonists and agonist, as well as isoform-specific agonists have been reported, and developing EPAC-specific pharmacological probes to determine the physiological functions that EPAC play in the overall cAMP-mediated signaling remains a major challenge within the research field. Furthermore, identified regulators of EPAC may lead to new mechanism-based therapeutic strategies specifically targeting the EPAC / cAMP-signaling components as EPAC has been implicated to play important roles in major human pathological conditions such as diabetes, heart disease, and cancer. This qHTS will be used to screen the Molecular Libraries Small Molecule Repository (MLSMR) as a concentration-titration series using the NCGC unique quantitative screening (qHTS) platform to find activators for EPAC1. In addition, this assay will also be used as a counterscreen for the EPAC2 qHTS. This fluorescent based assay is developed and validated for EPAC1 that measures exchange using EPAC effector Rap1 complex with BODIPY-GDP, a GDP analog with a tethered fluorophores. Activators are identified by monitoring the change in fluorescence signal as the exchanged free BODIPY-GDP has a reduced fluorescence compared to Rap1-bound BODIPY-GDP. Increase in signal (activation) is the desired outcome for the EPAC1 agonist while no activity in this assay is desired for the EPAC2 agonist counterscreen. Reference: [1] de Rooij, J., Zwartkruis, F. J., Verheijen, M. H., Cool, R. H., Nijman, S. M., Wittinghofer, A., and Bos, J.L. (1998) Nature 396, 474-477. Kawasaki, H., Springett, G. M., Mochizuki, N., Toki, S., Nakaya, M., Matsuda, M., Housman, D. E., and Graybiel, A. M. (1998) Science 282, 2275-2279.
EPAC1 Counterscreen PROTOCOL TABLE SEQUENCE No. (e.g., 1, 2, 3, etc.); […] (e.g., Cells, Incubation, Reagent, etc.); VALUE and DESCRIPTION. 1. Reagent. 3 uL. [1x] 250 nM Rap1B-BODIPY-GDP, and 50 uM GDP. 2a. Compound. 23 nL. Control 6,572 uM cAMP (working concentration). 2b, 2c. Compound. 23 nL. Control activator and inhibitor; 234 - 30,000 uM cAMP and 16.4 - 10,000 uM. 2d. Compound. 46 nL. MLSMR follow-up library; 0.64 - 10,000 uM. 3. Time. 15 sec, 1000rpm. Centrifuge. 4. Time. 5 min. Incubation at room temperature. 5. Detector. Fluorescence. (Read 1), Ex/Em = 480 nm / 540 nm. 6. Time. 30 min. Incubation at room temperature. 7. Detector. Fluorescence. (Read 2), Ex/Em = 480 nm/ 540 nm. 8. Reagent. 1uL. Dispense either [4x] 10 uM cAMP or buffer. 9. Time. 15 sec, 1000 rpm. Centrifuge. 10. Time. 5 min. Incubation at room temperature. 11. Detector. Fluorescence. (Read 3), Ex/Em = 480 nm / 540 nm. 12. Time. 30 min. Incubation at room temperature. 13. Detector. Fluorescence. (Read 4), Ex/Em = 480 nm / 540 nm. NOTES (numbers refer to Sequence numbers above; values are from representative experiments) 1. Medium-binding black solid-bottom Greiner plates (789176-F). Dispense 3 uL of [1x] 250 nM Rap1B-BODIPY-GDP, and 50 uM GDP into columns 1 to 48. 2a. Control compound cAMP (6,572 uM, column 3, rows 1 to 32) single pin-transferred for a [final] of 50 uM. 2b. […]

SMILES	activity change, negative = inhibition
COc1ccccc1-c1ccc(Nc2cccc(C(F)(F)F)c2)nn1	6.67% (inactive)
O=C(Nc1ccc(Cl)cc1C(=O)O)c1ccc2c(c1)C(=O)N(Cc1ccco1)C2=O	-16.1% [at 30.8 µM] (inactive)
CCCC1C2CN(C(C)C)CC=C2C(C#N)=C(N)C1(C#N)C#N (stereo not given)	56% (inactive)
COc1cccc(OCCOc2ccc(/C=C3\C(=N)N4N=C(S(C)(=O)=O)SC4=NC3=O)cc2OC)c1	6.09% (inactive)
O=C(CSc1nnc(SCc2ccccc2)s1)N/N=C/C=C\c1ccco1	14.5% (inactive)
N#CC1=C(N)SC(N)=C(C#N)C1c1cccc(Oc2ccccc2)c1	51.3% (inactive)
CCN(CC)CCn1c2c(c(SCC(=O)NCc3ccccc3)nc1=O)CCCC2	-11.7% (inactive)
COc1cc2cncc(Cc3ccc(Cl)cc3)c2cc1OC	-0.965% (inactive)
O=C(/C=C/c1ccco1)NC(=S)Nc1cccc([N+](=O)[O-])c1	-9.95% [at 30.8 µM] (inactive)
O=C1NC(=Nc2ccccc2Cl)S/C1=C\c1cccc([N+](=O)[O-])c1O	-10.1% (inactive)
Cc1cc(/C=N/NC(N)=S)c(O)c(/C=N/NC(N)=S)c1	-21.4% (inactive)
COc1cc(/C=N/NC(=O)c2ccccn2)ccc1OC(=O)c1ccc(Br)cc1	20.6% (inactive)
Cc1ccc(C(=O)OCC(=O)Nc2sccc2C(N)=O)cc1NC(=O)c1ccco1	25.1% (inactive)
O=c1c2ccccc2nc(/C=C/c2cccnc2)n1CCc1ccccc1	-14.4% (inactive)
COC(=O)C(C)N(C(=O)c1ccc(Cl)cc1)c1c(C)cccc1C (stereo not given)	-17.2% (inactive)
CCOC(=O)N(C)c1c(CC)nc2c(OCc3ccc(OC(F)F)cc3)cccn12	3.84% (inactive)
COc1ccc(N/C=C2\CCc3ccccc3C2=O)cc1	21.9% (inactive)
CCCc1cc(C(=O)Nc2ccccc2C(=O)OC)no1	9.63% (inactive)
CC(=O)c1ccc(N2CCN(C(=O)C3CCCN(S(=O)(=O)c4c(C)[nH]c(=O)[nH]c4=O)C3)CC2)cc1 (stereo not given)	-4.52% (inactive)
Cc1ccc(NC(=O)CN(C)C(=O)COC(=O)C2=COCCO2)cc1	-1.81% [at 30.8 µM] (inactive)

SMILES	activity change, negative = inhibition
C[C@@H]1CN([C@@H](C)CO)S(=O)(=O)c2ccc(Br)cc2O[C@H]1CN(C)Cc1ccccc1F	-20.6% (inactive)
CCOCCCn1c(SCC(=O)Nc2ccc(OC)cc2OC)nc2ccccc2c1=O	31.2% (inactive)
Cc1ccc(CNC(=O)C(=O)NCCC2CCCCN2S(=O)(=O)c2cccs2)cc1 (stereo not given)	-26.3% [at 30.8 µM] (inactive)
O=C(CNC(=O)c1sc2ccccc2c1Cl)Nc1ccccc1F	-19.6% [at 30.8 µM] (inactive)
O=C(O)c1ccc(N/N=C/c2c(F)cccc2Cl)cc1	-2.2% [at 30.8 µM] (inactive)
Cc1ccc(S(=O)(=O)NC(=O)Cn2nnc(-c3ccccc3)c2COc2ccc3ccccc3c2)cc1	-4.6% (inactive)
OCc1cccc(-c2cnc3c(Nc4cccc(OC(F)(F)C(F)F)c4)nccn23)c1	9.1% [at 30.8 µM] (inactive)
COC(=O)C1=NNCC12CC(=O)N(c1ccc(Br)cc1)C2=O (stereo not given)	14.5% (inactive)
O=C1CC(=O)N(CCc2ccccc2)C(=O)N1CCc1ccccc1	28.9% (inactive)
C/C(=N\N1C(=O)c2ccccc2NC1c1ccco1)c1ccccc1O (stereo not given)	11.4% (inactive)
CC(C)c1ccc(NC(=O)c2ccc(Cn3nc(N4CCN(c5ccccc5)CC4)ccc3=O)o2)cc1	29.7% (inactive)
CC(=O)N(/N=C1/C(=O)Nc2ccccc21)c1ccccc1	9.34% (inactive)
Cc1cccc(NC(=S)NC(=O)/C=C/c2ccco2)c1	-6.19% (inactive)
Cc1ccc(C)c(S(=O)(=O)/N=C2\C=C(NS(=O)(=O)c3ccccc3)C(=O)c3ccccc32)c1	-11.3% [at 30.8 µM] (inactive)
Cc1ccc2nc(-c3ccccc3)c(Cc3ccccc3C(F)(F)F)n2c1	-25.3% (inactive)
COc1ccc2cc(-c3cn4c(n3)sc3cc(F)ccc34)c(=O)oc2c1	12.8% (inactive)
COc1ccc2cc3[n+](cc2c1O)CCc1cc2c(cc1-3)OCO2	5.77% (inactive)
Cc1occc1-c1nnc(SCC(=O)Nc2c(F)cccc2F)n1C	11.1% (inactive)
O=[N+]([O-])c1cc2ccccc2c(O)c1O	9.83% [at 30.8 µM] (inactive)
O=C(O)c1ccc(Nc2ncnc3ccccc23)cc1	-9.16% (inactive)
